Assay results taken from PubChem BioAssay (NCATS).
Results filed as inconclusive are left out. Unmarked numbers belong to inactive results. Calls follow the shape of the dose curve; as a rule, active = well fitted activation curve with a large enough effect; inconclusive = small, poorly fitted or top-dose-only effect; inactive = no such curve, though single readings can be large or run the other way.

The molecules below were run against D(1A) dopamine receptor (Homo sapiens) (UniProt P21728) (assay: HTS Assay for Allosteric Agonists of the Human D1 Dopamine Receptor: Primary Screen for Potentiators (AID 488982; also: 0% is about no effect)). Conditions: HEK293 T-REx D1 inducible cells, calcium flux, kinetic fluorescence; series mostly up to 8.37 µM; activity, positive = potentiation: at the top concentration.
D(1A) dopamine receptor (Homo sapiens), sequence (P21728 whole entry, looked up): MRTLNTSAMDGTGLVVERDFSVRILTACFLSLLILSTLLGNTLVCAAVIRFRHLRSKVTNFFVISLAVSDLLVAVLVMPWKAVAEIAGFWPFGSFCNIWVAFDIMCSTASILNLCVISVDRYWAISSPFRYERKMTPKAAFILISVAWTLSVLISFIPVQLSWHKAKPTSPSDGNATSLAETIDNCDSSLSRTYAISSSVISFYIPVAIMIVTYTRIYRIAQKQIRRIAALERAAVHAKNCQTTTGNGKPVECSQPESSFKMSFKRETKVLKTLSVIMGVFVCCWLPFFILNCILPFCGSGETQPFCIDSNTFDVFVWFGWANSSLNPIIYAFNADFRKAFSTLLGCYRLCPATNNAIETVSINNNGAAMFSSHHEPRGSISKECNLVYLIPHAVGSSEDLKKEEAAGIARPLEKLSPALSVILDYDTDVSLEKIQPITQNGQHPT
Text: Dopamine receptors (DARs) are involved in the etiology and/or therapy of a number of neuropsychiatric and endocrine disorders. For instance, all receptor-based antiparkinsonian drugs work via stimulating the […] DAR subtype whereas all FDA-approved antipsychotic agents are antagonists of this receptor. […] There are three different types of allosteric modulators that we are seeking, two of which will stimulate or augment receptor signaling, allosteric agonists and potentiators, while the third, allosteric antagonists, will attenuate receptor signaling. The present primary screening assay measures compound agonism by tracking calcium flux in a […], inducible Hek293 Trex D1 cell line.
Freshly passaged cells are plated in 1536 well black, clear bottom plates at a density of 4000 cells/well in 3 ul of complete media containing 1x tetracycline inducer. After an overnight incubation at 30 C in 5% CO2, cells are loaded with 2 ul of the no wash Calcium Assay Kit (ABD Bioquest) and incubated at room temperature for 30 to 90 minutes. A 10 cycle (1 second/cycle) baseline measurement is taken and then the FDSS online 1536 pintool delivers 23 nl of compound library (as well as dopamine controls) to the plate. The plate is measured for kinetically at 1 cycle/sec for 180 seconds and is considered to be the agonist portion of the assay (eg, compounds which activate a positive calcium response during this portion are flagged as potential agonists). Following the 180 second read, 1 ul of an EC20 of dopamine is delivered by an onboard pipette head. Measurements are taken kinetically for an additional 180 seconds.

| SMILES | activity, positive = potentiation |
| --- | --- |
| CNCCCC1c2ccccc2C=Cc2ccccc21 | -74.3% |
| CC1=C(CC(=O)O)c2cc(F)ccc2/C1=C\c1ccc(S(C)=O)cc1 (stereo not given) | 4.69% |
| CCN(CC)CCNC(=O)c1cc(Cl)c(N)cc1OC | -71.1% |
| NC(=O)c1ncn([C@@H]2O[C@H](CO)[C@@H](O)[C@H]2O)n1 | 5.08% |
| NC(N)=NCCC[C@H](N)C(=O)O | -11.7% |
| CN(C)CC[C@@H](c1ccc(Cl)cc1)c1ccccn1 | -11% |
| CCN(CC)CCOC(=O)C1(C2CCCCC2)CCCCC1 | 5.19% |
| CC(C)C(=O)c1c(C(C)C)nn2ccccc12 | 7.98% |
| O=C1N=C(O)CN1/N=C/c1ccc(-c2ccc([N+](=O)[O-])cc2)o1 | -7.98% |
| CCN(CC)C(C)CN1c2ccccc2Sc2ccccc21 (stereo not given) | -31.1% |
| CNCCC(Oc1ccc(C(F)(F)F)cc1)c1ccccc1 (stereo not given) | -26.2% |
| CC(CN(C)C)CN1c2ccccc2CCc2ccccc21 (stereo not given) | -74.3% |
| CC1=C(/C=C/C(C)=C/C=C/C(C)=C/C(=O)O)C(C)(C)CCC1 | 21% |
| C#CCN(C)Cc1ccccc1 | 27.1% |
| CC(CN1c2ccccc2Sc2ccccc21)N(C)C (stereo not given) | -87.6% |
| Nc1cc(=O)[nH]c(N)n1 | -14.4% |
| C=Cc1c(C)c2cc3[nH]c(cc4nc(cc5nc(cc1[nH]2)C(C)=C5CCC(=O)O)C(CCC(=O)O)=C4C)c(C)c3C=C | 0.957% |
| CC(C(O)c1ccc(O)cc1)N1CCC(Cc2ccccc2)CC1 (stereo not given) | -92.3% |
| CC[C@H]1CN2CCc3cc(OC)c(OC)cc3[C@@H]2C[C@@H]1C[C@H]1NCCc2cc(OC)c(OC)cc21 | -11.7% |
| OCc1cc(C(O)CNCCCCCCOCCCCc2ccccc2)ccc1O (stereo not given) | -21.4% |

| SMILES | activity, positive = potentiation |
| --- | --- |
| CC(=O)OCC(=O)[C@@]1(O)CC[C@H]2[C@@H]3CCC4=CC(=O)CC[C@]4(C)[C@H]3C(=O)C[C@@]21C | 25.3% |
| OCCN1CCN(CCCN2c3ccccc3Sc3ccc(Cl)cc32)CC1 | -127% |
| CCCCCCCCCCCCCCCC(=O)NCCO | -12.4% |
| Cc1cc(N)c2ccccc2[n+]1CCCCCCCCCC[n+]1c(C)cc(N)c2ccccc21 | -38.2% |
| CCN(CC)CCCC(C)Nc1c2ccc(Cl)cc2nc2ccc(OC)cc12 (stereo not given) | -2.61% |
| COCCOC(=O)C1=C(C)NC(C)=C(C(=O)OC/C=C/c2ccccc2)C1c1cccc([N+](=O)[O-])c1 (stereo not given) | -36.2% |
| NC1CCN(c2cccc(Cl)n2)CC1 | -10.1% |
| CC(C)(C(=O)O)c1ccc(C(O)CCCN2CCC(C(O)(c3ccccc3)c3ccccc3)CC2)cc1 (stereo not given) | 18.2% |
| CNC(=O)Oc1ccc2c(c1)[C@]1(C)CCN(C)[C@@H]1N2C | 16.5% |
| CCCn1cnc2c1c(=O)n(CCCCC(C)=O)c(=O)n2C | 21.4% |
| C[C@](N)(Cc1ccc(O)cc1)C(=O)O | 12.3% |
| CSc1ccc2c(c1)C(N1CCN(C)CC1)Cc1ccccc1S2 (stereo not given) | -107% |
| Nc1ncnc2c1ncn2[C@@H]1O[C@H](CO)[C@@H](O)[C@H]1O | 46.1% |
| C[C@]12C[C@H](O)[C@H]3[C@@H](CCC4=CC(=O)CC[C@@]43C)[C@@H]1CC[C@@H]2C(=O)CO | 17.8% |
| CNCC(O)c1ccc(O)c(O)c1 (stereo not given) | -85% |
| N=c1c[n+](N2CCOCC2)[n-]o1 | 18.3% |
| COc1ccc(Cl)cc1C(=O)NCCc1ccc(S(=O)(=O)NC(=O)NC2CCCCC2)cc1 | -10% |
| CN1CCN(C2Cc3ccccc3Sc3ccc(Cl)cc32)CC1 (stereo not given) | -94.5% |
| CN(C)CCOC(C)(c1ccccc1)c1ccccn1 (stereo not given) | 4.12% |
| C[C@]12CC[C@@H]3c4ccc(O)cc4CC[C@H]3[C@@H]1CCC2=O | 13.4% |
